Data: PubChem BioAssay (NCI)
About 83,000 compounds went through this panel and 20% of them were active in at least one assay; those are over-represented in the sample as a whole.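 Single-dose data. Exposure time 48 hours. Values below 10 considered active.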 A number with no mark means an inactive call. Calls of active or inactive are those of the source.

How the values were obtained:
Test in all cases: NCI-60 one-dose screen, 48 h (100 = growth as untreated, 0 = no growth, -100 = all killed)
Settings in all cases: 10 µM unless noted
HCT-15 colon = system: HCT-15 colon
HT29 colon = system: HT29 colon
SNB-75 CNS = system: SNB-75 CNS
SNB-19 CNS = system: SNB-19 CNS
U251 CNS = system: U251 CNS
PC-3 prostate = system: PC-3 prostate
SK-MEL-5 melanoma = system: SK-MEL-5 melanoma
UACC-62 melanoma = system: UACC-62 melanoma
LOX IMVI melanoma = system: LOX IMVI melanoma
SK-MEL-28 melanoma = system: SK-MEL-28 melanoma
SK-MEL-2 melanoma = system: SK-MEL-2 melanoma
EKVX NSCLC = system: EKVX NSCLC
SN12C renal = system: SN12C renal
UO-31 renal = system: UO-31 renal
TK-10 renal = system: TK-10 renal
ACHN renal = system: ACHN renal
CAKI-1 renal = system: CAKI-1 renal
A498 renal = system: A498 renal
CCRF-CEM leukemia = system: CCRF-CEM leukemia
MOLT-4 leukemia = system: MOLT-4 leukemia

| Compound | growth (HCT-15 colon) | growth (HT29 colon) | growth (SNB-75 CNS) | growth (SNB-19 CNS) | growth (U251 CNS) | growth (PC-3 prostate) | growth (SK-MEL-5 melanoma) | growth (UACC-62 melanoma) | growth (LOX IMVI melanoma) | growth (SK-MEL-28 melanoma) | growth (SK-MEL-2 melanoma) | growth (EKVX NSCLC) | growth (SN12C renal) | growth (UO-31 renal) | growth (TK-10 renal) | growth (ACHN renal) | growth (CAKI-1 renal) | growth (A498 renal) | growth (CCRF-CEM leukemia) | growth (MOLT-4 leukemia) |
| --- | --- | --- | --- | --- | --- | --- | --- | --- | --- | --- | --- | --- | --- | --- | --- | --- | --- | --- | --- | --- |
| O=C(/C=C/c1cccc(Oc2ccccc2)c1)c1ccc(Nc2nc(Nc3ccc(F)cc3)nc(Nc3ccc(Cl)cc3)n2)cc1 | 109% | 101% | 92.5% | 108% | 101% | 94% | 96.4% | 105% | 108% | 112% | 69.1% | 106% | 123% | 91.8% | 130% | 98.6% | 104% | 113% | 116% | -35.6% (active) |
| CCCn1c(=S)sc2c(NNC(C)=O)nc(C)nc21 | 90.2% | 103% | 89.9% | 92.4% | 91.1% | 90.3% | 96.4% | 93% | 87% | 141% | 92.5% | 88.5% | 101% | 90% | 94.5% | 88.1% | 70.7% | 78.1% | 88% | 114% |
| N=C(N)c1ccc(-c2ccc(-c3ccccc3)o2)o1 | 13% | 4.83% (active) | 32.8% | 38.3% | 10.3% | 30.4% | 30.5% | 61.9% | 14.3% | 69.1% | 45.1% | 51.9% | 39% | 41.9% | 60.5% | 38.5% | 37.4% | 48.7% | 15.4% | 15.6% |
| COc1cc(-c2ccc[nH]2)[nH]c1/C=C1\N=C(C)C(CC(=O)OCC(C)(C)C)=C1C | -78% (active) | -59.9% (active) | -23.8% (active) | -33.3% (active) | -95.6% (active) | -88.3% (active) | -95.7% (active) | -82.6% (active) | -88.3% (active) | -78.2% (active) | -60.4% (active) | -69.3% (active) | -75% (active) | -86.5% (active) | -89.9% (active) | -83.2% (active) | -78.8% (active) | -89.9% (active) | -16.5% (active) | -37% (active) |
| Cc1ccc(C)c2c1sc1nc(N3CCOCC3)c(C#N)c(=O)n12 | 102% | 97.2% | 53.2% | 96.3% | 58.9% | 18.5% | 88.5% | 90.2% | 67% | 103% | 110% | 80.2% | 104% | 74.9% | 154% | 105% | 105% | 75.7% | 83.1% | 110% |
| CCN(CC)CCCNc1cc(OC)c(OC)c2cccnc12 | 72% | 83.7% | 102% | 63.5% | 52.6% | 54.8% | 62.4% | 60.6% | 34.2% | 93.8% | 88.1% | 100% | 57.3% | 46.6% | 98.9% | 42.3% | 52.5% | 81.8% | 74.6% | 52.8% |
| O=S(Nc1ccccc1)c1ccc(Cl)cc1 (stereo not given) | 109% | 102% | 83.2% | 96.8% | 95.1% | 89.8% | 99.8% | 90.4% | 100% | 107% | 95.2% | 102% | 102% | 85.7% | 103% | 94.5% | 95.5% | 95.8% | 95.7% | 85.7% |
| C=C1SC(=Nc2ccccc2Cl)N(C(=O)c2sc3ccccc3c2Cl)C1(C)C | 81.4% | 61.6% | 42.6% | 42.9% | 49.2% | 30.7% | 66.7% | 60% | 77.3% | 113% | 151% | 54.4% | 78.9% | 107% | 107% | 46.1% | 49% | 90.5% | 19.8% | 20.3% |
| COc1ccc2c(O)c(/C=C3\N=Nc4ncccc43)oc2c1C[C@@H]1CCNC[C@H]1F | -1.3% (active) | 5.21% (active) | -57.3% (active) | 1.93% (active) | -84.7% (active) | -29.1% (active) | 5.56% (active) | -33.2% (active) | -93% (active) | 5.44% (active) | -17.9% (active) | -5.63% (active) | -28.2% (active) | -14.5% (active) | -2.3% (active) | -52.7% (active) | 1.53% (active) | -32.1% (active) | -17.4% (active) | -9.39% (active) |
| COCCn1cc(-c2nc(-c3c[nH]c4ncccc34)cs2)c2ccccc21 | 20.3% | 50.2% | 47.2% | 88.6% | 72% | 33.2% | 34.3% | 64.4% | 66.9% | 89.4% | 77.5% | 16.4% | 77.8% | 41% | 36.2% | 67.6% | 62.7% | 44.7% | 56.6% | 48.7% |
| C#Cc1cccc(Nc2ncnc3cc(NC(=O)CCl)ccc23)c1 | -67.7% (active) | -65.5% (active) | -97.2% (active) | -70.8% (active) | -88.1% (active) | -64.9% (active) | -93.9% (active) | -68.6% (active) | -62.7% (active) | -45.1% (active) | -61.5% (active) | -45.5% (active) | -78.1% (active) | -91.5% (active) | -91.5% (active) | -95.9% (active) | -82.4% (active) | 20.5% | -19.4% (active) | -16.4% (active) |
| O=C(CSc1nnnn1-c1ccccc1)Nc1ccc(Oc2ccccc2)cc1 | 97.4% | 108% | 101% | 98.8% | 101% | 96.1% | 103% | 82.3% | 104% | 100% | 81% | 100% | 88.4% | 77.2% | 119% | 99.7% | 107% | 103% | 114% | 91.7% |
| [N-]=[N+]=NCC1OC(n2cnc3c(NC(=O)Nc4ccccc4)ncnc32)C2OC(=O)CC12 (stereo not given) | 91.2% | 109% | 93.7% | 106% | 110% | 97.4% | 106% | 107% | 93.2% | 118% | 90.7% | 104% | 118% | 78.8% | 101% | 101% | 101% | 100% | 91.7% | 84.6% |
